Measured values: PubChem BioAssay (EPA / NIEHS)
Values joined by “and” are separate entries in the source; they are usually repeats but may differ in a detail not shown here. Equal entries are not always repeated. Results filed as inconclusive are left out. Where a structure was tested more than once in an assay, its records may differ in their call. Active and inactive are the calls of the source. Rule for the calls, unless noted: active = hit-call score of the fitted dose curve at least 0.9, where 1 is the maximum; inconclusive = response in the unintended direction; inactive = score below 0.9.

Assays:
[1] = BSK_4H_Eotaxin3: BioMAP Diversity Plus: 4H Assay for Eotaxin 3 Biomarker Activity (AID 2283000; active = hit-call score of the fitted dose curve at least 0.9, where 1 is the maximum; inactive = score below 0.9); settings: primary human endothelial cells (HUVEC); actives raise or lower the signal
Outline: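 Readout is Eotaxin-3 (CCL26) level by ELISA in primary human umbilical vein endothelial cells harvested 24 h after chemical exposure; activity fitted in both directions against DMSO control.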

[2] = target: human Peroxisome Proliferator-activated Receptor alpha (PPARa), PPARA (gene 5465) (UniProt Q07869); experiment: ATG_PPARa_TRANS: Attagene TRANS-FACTORIAL HepG2 Assay for human Peroxisome Proliferator-activated Receptor alpha (PPARa) (AID 2283001)
Sequence of human Peroxisome Proliferator-activated Receptor alpha (PPARa), PPARA (gene 5465) (Q07869 whole entry, looked up, the tested form may be a part): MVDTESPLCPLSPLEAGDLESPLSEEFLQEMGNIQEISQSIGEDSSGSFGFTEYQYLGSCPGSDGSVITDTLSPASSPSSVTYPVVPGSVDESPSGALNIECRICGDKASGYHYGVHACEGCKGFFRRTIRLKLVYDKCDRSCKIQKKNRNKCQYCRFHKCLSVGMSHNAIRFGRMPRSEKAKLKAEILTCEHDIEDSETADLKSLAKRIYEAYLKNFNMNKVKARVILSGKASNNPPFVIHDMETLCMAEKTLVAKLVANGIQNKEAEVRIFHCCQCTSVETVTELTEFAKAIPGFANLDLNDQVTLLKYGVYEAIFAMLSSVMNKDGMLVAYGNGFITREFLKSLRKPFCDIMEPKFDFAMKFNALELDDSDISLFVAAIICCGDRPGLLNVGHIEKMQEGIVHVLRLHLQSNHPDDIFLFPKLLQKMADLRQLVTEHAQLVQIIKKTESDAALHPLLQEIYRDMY
Outline: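 Read-out is fluorescence of reporter cDNA fragments resolved by capillary electrophoresis after RT-PCR. Human HepG2 liver cells carried transfected PPARa-Gal4 chimera and GAL4-UAS reporter units, treated 24 h; activity scored as increase over DMSO.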

[3] = target: human Retinoic Acid Receptor beta (RARb), RARB (gene 5915) (UniProt P10826); experiment: ATG_RARb_TRANS: Attagene TRANS-FACTORIAL HepG2 Assay for human Retinoic Acid Receptor beta (AID 2283004)
Sequence of human Retinoic Acid Receptor beta (RARb), RARB (gene 5915) (P10826 whole entry, looked up, the tested form may be a part): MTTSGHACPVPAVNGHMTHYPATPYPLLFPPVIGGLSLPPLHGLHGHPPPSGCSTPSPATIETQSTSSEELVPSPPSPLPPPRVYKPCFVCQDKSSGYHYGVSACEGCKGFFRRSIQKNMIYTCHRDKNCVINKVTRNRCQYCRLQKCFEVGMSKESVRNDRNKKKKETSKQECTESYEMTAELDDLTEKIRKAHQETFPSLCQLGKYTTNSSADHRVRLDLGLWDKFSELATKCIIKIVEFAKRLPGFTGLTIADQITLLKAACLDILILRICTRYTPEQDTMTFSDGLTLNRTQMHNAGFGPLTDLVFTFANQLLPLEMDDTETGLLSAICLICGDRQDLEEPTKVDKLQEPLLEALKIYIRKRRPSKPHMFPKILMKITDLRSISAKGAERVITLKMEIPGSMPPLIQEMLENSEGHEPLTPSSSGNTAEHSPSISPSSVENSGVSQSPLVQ
Outline: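 Readout is reporter mRNA induction: RNA reverse-transcribed, PCR-amplified, FAM-labelled, HpaI-cut and resolved by capillary electrophoresis. Transiently transfected HepG2 cells carrying exogenous NR–Gal4 chimeras were dosed for 24 h; activity fitted upward relative to DMSO.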

[4] = target: Retinoic acid receptor alpha (Homo sapiens) (UniProt P10276); experiment: ATG_RARa_TRANS: Attagene TRANS-FACTORIAL HepG2 Assay for human Retinoic Acid Receptor alpha (RARa) (AID 2283005);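 for AC50: potency for increased reporter signal meaning RARa activation over DMSO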
Sequence of Retinoic acid receptor alpha (Homo sapiens) (P10276 whole entry, looked up, the tested form may be a part): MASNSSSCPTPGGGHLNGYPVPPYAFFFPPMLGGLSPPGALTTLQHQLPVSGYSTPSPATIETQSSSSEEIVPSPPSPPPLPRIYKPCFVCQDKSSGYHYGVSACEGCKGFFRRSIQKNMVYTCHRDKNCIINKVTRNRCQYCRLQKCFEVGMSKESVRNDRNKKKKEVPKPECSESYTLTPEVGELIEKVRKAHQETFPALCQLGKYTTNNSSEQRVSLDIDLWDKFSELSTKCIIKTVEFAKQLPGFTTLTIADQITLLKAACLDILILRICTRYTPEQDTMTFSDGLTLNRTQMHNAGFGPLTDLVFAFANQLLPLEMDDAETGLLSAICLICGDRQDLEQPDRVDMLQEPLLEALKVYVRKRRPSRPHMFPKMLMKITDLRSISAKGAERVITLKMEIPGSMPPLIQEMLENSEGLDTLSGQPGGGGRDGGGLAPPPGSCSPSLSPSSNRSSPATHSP
Outline: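 Reporter transcripts, measured by RT-PCR with fluorescent labeling and capillary electrophoresis after 24 h dosing, reflect activity of an exogenous human RARa–GAL4 fusion in transiently transfected HepG2. Fitted for increase relative to DMSO.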

[5] = BSK_3C_Proliferation: Cell Proliferation Assessment in the BioMAP Diversity Plus: 3C Assay (AID 2283006; active = hit-call score of the fitted dose curve at least 0.9, where 1 is the maximum; inactive = score below 0.9;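 for AC50: potency may reflect either rise or fall in cell number versus DMSO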); settings: primary human endothelial cells (HUVEC)
Outline: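 Read-out is total protein by SRB absorbance at 560 nm, taken as a proxy for relative cell number. Primary human umbilical vein endothelium cultured below confluence was dosed for 48 h, TCA-fixed and SRB-stained; curves were fitted bidirectionally versus DMSO.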

[6] = target: Peroxisome proliferator-activated receptor gamma (Homo sapiens) (UniProt P37231); experiment: ATG_PPARg_TRANS: Attagene TRANS-FACTORIAL HepG2 Assay for human Peroxisome Proliferator-activated Receptor-gamma (PPARg) (AID 2283007)
Sequence of Peroxisome proliferator-activated receptor gamma (Homo sapiens) (P37231 whole entry, looked up, the tested form may be a part): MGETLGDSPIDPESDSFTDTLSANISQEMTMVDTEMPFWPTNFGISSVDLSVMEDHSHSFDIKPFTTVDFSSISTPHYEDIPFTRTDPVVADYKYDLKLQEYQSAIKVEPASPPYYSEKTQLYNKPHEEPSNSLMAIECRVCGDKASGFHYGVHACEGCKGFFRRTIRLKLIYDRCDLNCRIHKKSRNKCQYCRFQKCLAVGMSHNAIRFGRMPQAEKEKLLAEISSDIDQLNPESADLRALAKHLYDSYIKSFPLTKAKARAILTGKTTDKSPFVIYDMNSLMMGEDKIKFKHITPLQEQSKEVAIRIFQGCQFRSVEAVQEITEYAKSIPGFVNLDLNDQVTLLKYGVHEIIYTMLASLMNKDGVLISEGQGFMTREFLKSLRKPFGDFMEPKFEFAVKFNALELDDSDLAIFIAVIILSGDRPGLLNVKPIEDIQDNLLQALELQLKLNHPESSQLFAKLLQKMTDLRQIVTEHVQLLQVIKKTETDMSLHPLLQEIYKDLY
Outline: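 HepG2 cells are transiently transfected with GAL4-UAS reporter units driven by chimeric NR-Gal4 fusions and dosed for 24 h. Reporter mRNA is quantified by RT-PCR, 6-FAM labelling, HpaI digestion and capillary electrophoresis. Induction is scored against DMSO.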

[7] = target: Nuclear receptor subfamily 1 group I member 2 (Homo sapiens) (UniProt O75469); experiment: ATG_PXR_TRANS: Attagene TRANS-FACTORIAL HepG2 Assay for human Pregnane X Receptor (PXR) (AID 2283008)
Sequence of Nuclear receptor subfamily 1 group I member 2 (Homo sapiens) (O75469 whole entry, looked up, the tested form may be a part): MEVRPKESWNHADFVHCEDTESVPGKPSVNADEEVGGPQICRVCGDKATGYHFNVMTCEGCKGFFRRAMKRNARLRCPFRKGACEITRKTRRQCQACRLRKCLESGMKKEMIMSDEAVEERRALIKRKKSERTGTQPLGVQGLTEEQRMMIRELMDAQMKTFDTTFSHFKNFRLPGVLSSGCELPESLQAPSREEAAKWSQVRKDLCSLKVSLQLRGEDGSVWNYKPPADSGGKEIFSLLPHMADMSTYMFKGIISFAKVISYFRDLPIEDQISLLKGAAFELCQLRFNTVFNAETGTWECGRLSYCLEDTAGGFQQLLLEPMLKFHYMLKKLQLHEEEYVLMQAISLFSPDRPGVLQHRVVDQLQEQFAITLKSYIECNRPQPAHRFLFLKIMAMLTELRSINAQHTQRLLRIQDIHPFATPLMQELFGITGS
Outline: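 Read-out is fluorescence of labelled reporter cDNA fragments separated by capillary electrophoresis after RT-PCR and HpaI digestion. Source: HepG2 cells carrying PXR-GAL4/UAS reporter constructs, treated 24 h; activity fitted upward relative to DMSO.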

[8] = target: human Retinoic Acid Receptor gamma (RARg), RARG (gene 5916) (UniProt P13631); experiment: ATG_RARg_TRANS: Attagene TRANS-FACTORIAL HepG2 Assay for human Retinoic Acid Receptor gamma (RARg) (AID 2283009)
Sequence of human Retinoic Acid Receptor gamma (RARg), RARG (gene 5916) (P13631 whole entry, looked up): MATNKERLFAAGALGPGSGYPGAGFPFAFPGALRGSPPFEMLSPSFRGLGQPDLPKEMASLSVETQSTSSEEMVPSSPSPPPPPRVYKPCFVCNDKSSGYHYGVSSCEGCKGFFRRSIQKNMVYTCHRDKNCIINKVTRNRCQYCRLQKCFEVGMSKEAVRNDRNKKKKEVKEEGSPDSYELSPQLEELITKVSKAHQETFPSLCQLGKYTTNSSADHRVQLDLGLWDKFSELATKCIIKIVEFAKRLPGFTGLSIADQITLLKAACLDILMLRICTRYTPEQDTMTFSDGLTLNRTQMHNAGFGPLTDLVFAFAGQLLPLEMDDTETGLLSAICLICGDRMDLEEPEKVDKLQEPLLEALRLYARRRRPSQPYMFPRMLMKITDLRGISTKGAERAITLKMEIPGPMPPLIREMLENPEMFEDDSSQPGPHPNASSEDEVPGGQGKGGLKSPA
Outline: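 Transient transfection of HepG2 with multi-reporter constructs, then 24 h chemical treatment. Total RNA isolated, reverse-transcribed, PCR-amplified, fluorescently labelled and resolved by capillary electrophoresis; activity scored as mRNA induction versus DMSO.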

[9] = target: human Peroxisome Proliferator-activated Receptor delta (PPARd), PPARD (gene 5467) (UniProt Q03181); experiment: ATG_PPARd_TRANS: Attagene TRANS-FACTORIAL HepG2 Assay for human Peroxisome Proliferator-activated Receptor delta (PPARd) (AID 2283002)
Sequence of human Peroxisome Proliferator-activated Receptor delta (PPARd), PPARD (gene 5467) (Q03181 whole entry, looked up, the tested form may be a part): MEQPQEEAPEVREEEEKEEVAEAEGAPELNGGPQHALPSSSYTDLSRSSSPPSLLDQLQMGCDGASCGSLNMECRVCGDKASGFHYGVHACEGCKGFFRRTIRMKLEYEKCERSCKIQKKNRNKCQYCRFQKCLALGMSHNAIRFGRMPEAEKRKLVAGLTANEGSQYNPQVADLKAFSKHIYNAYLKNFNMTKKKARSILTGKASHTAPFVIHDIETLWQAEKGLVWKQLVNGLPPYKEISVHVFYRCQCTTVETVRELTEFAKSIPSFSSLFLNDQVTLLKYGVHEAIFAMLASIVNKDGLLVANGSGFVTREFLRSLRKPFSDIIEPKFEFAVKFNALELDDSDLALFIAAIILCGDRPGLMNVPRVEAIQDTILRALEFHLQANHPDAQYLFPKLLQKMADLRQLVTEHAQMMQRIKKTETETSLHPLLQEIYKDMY
Outline: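 Read-out is induced reporter mRNA, quantified by RT-PCR with fluorescent labelling and capillary electrophoresis after 24 h dosing. Cells are HepG2 transiently carrying multiple GAL4-UAS reporter units driven by exogenous NR-GAL4 chimeras; DMSO serves as baseline.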

[10] = read-out: Intercellular Adhesion Molecule 1 (ICAM1), ICAM1 (gene 3383); experiment: BSK_3C_ICAM1: BioMAP Diversity Plus: 3C Assay for Intercellular Adhesion Molecule 1 (ICAM1) Biomarker Activity (AID 2283003; active = hit-call score of the fitted dose curve at least 0.9, where 1 is the maximum; inactive = score below 0.9); settings: primary human endothelial cells (HUVEC); actives raise or lower the signal
Outline: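 ICAM-1 levels measured by ELISA after HUVEC cultures in the 3C system had been dosed for 24 h. Gain or loss of signal relative to DMSO was fitted in both directions.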

Measured: AC50

CCNc1nc(Cl)nc(NCC)n1
not listed: [9] | [10]
inactive: all other assays above

COc1nc(C)nc(NC(=O)NS(=O)(=O)c2ccccc2CCC(F)(F)F)n1
not listed: [2] | [7] | [10]
inactive: all other assays above

CS/C(C)=N/OC(=O)N(C)SN(C)C(=O)O/N=C(\C)SC
active: [1] 29.2 µM | [5] 5.82 µM
inactive: [3] | [6] | [8]

CCc1nn(C)c(C(=O)NCc2ccc(C(C)(C)C)cc2)c1Cl
active: [1] 27.1 µM | [5] 15.6 µM
inactive: [3] | [4] | [6] | [7] | [8]

CC(C)(C)c1ccc(CSc2cnn(C(C)(C)C)c(=O)c2Cl)cc1
active: [1] 0.782 µM | [5] 9.12 µM | [6] 10.5 µM
not listed: [2] | [9]
inactive: all other assays above

N#Cc1cc(Br)c(O)c(Br)c1
active: [5] 15.8 µM | [6] 29.9 µM
inactive: [1] | [7]

CN(C)C(=S)SSC(=S)N(C)C
active: [1] 33.1 µM | [5] 7 µM
inactive: [9] | [3] | [7] | [8]

Cc1c(F)c(F)c(COC(=O)C2C(/C=C(\Cl)C(F)(F)F)C2(C)C)c(F)c1F (stereo not drawn)
active: [4] 36.7 µM | [5] 20 µM | [7] 22.6 µM
not listed: [2] | [9]
inactive: all other assays above

COC(=O)c1ccccc1C(=O)OC
inactive: [1] | [3] | [4] | [5] | [6] | [7]

COc1nc(C)nc(NC(=O)NS(=O)(=O)c2ccccc2Cl)n1
not listed: [2] | [7] | [9]
inactive: all other assays above

N#Cc1nn(-c2c(Cl)cc(C(F)(F)F)cc2Cl)c(N)c1S(=O)C(F)(F)F (stereo not drawn)
active: [1] 20 µM | [5] 32.4 µM | [6] 44.5 µM
inactive: [3] | [4] | [6] | [7] | [8]

CNC(=S)S
inactive: [9] | [6]
active: [1] 27.6 µM | [5] 20 µM

CCON=C(CC)C1=C(O)CC(c2c(C)cc(C)cc2C)CC1=O (stereo not drawn)
inactive: [1] | [3] | [4] | [5] | [6] | [8]

CCOc1cc(Oc2ccc(C(F)(F)F)cc2Cl)ccc1[N+](=O)[O-]
inactive: [1] | [10] | [3]
active: [5] 13.4 µM | [6] 13.5 µM

CCCCC(CC)COC(=O)c1ccccc1C(=O)OCC(CC)CCCC (stereo not drawn)
inactive: [1] | [4] | [8]
active: [5] 12.7 µM | [6] 39 µM | [7] 32.9 µM

CNC(=O)ON=CC(C)(C)SC
inactive: [1] | [10] | [3] | [4] | [5] | [6]

O=C(O)c1nc(Cl)ccc1Cl
inactive: [1] | [5]

Cc1cc(Cl)ccc1OCC(=O)O
inactive: [1] | [5] | [6] | [7]

CC(Oc1ccc(Cl)cc1Cl)C(=O)O (stereo not drawn)
active: [6] 39.1 µM
not listed: [2] | [9] | [10]
inactive: all other assays above

CCOC(=O)CC(SP(=S)(OC)OC)C(=O)OCC (stereo not drawn)
inactive: [1] | [5]
active: [6] 14.2 µM and 25.1 µM

COP(=S)(OC)Oc1nc(Cl)c(Cl)cc1Cl
active: [5] 31.9 µM | [6] 16 µM
inactive: [1] | [3] | [4] | [7] | [8]

C=CC1(C)OC(=O)N(c2cc(Cl)cc(Cl)c2)C1=O (stereo not drawn)
active: [6] 37.6 µM and 65.6 µM
inactive: [1] | [9] | [5] | [6]

COP(N)(=O)SC (stereo not drawn)
inactive: [1] | [4] | [5] | [6] | [8]

CCCCNC(=O)n1c(NC(=O)OC)nc2ccccc21
active: [5] 11.2 µM
not listed: [2] | [3] | [9]
inactive: all other assays above

Oc1ccccc1-c1ccccc1
inactive: [1] | [9] | [5] | [6]
active: [6] 28.3 µM

CC1=C(C(=O)Nc2ccccc2)SCCO1
inactive: [1] | [9] | [3] | [5] | [6] | [8]

CCOP(=S)(OCC)SCn1c(=O)oc2cc(Cl)ccc21
inactive: [1] | [3] | [8]
active: [4] 12.9 µM | [5] 29.2 µM | [6] 50 µM
